High-throughput results (PubChem BioAssay)
M1 agonist: activates the M1 muscarinic receptor; 3% of 64,000 active; B-score at 10 µM; AID 626; CHO-M1 cells, Fluo-4 calcium fluorescence, agonist mode; stronger effect = higher value;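 active = fluorescence rise, raw or as B-score row- and column-corrected plate score, outside the 99.7% band of its plate's samples, either direction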
M1 antag: blocks the rat M1 muscarinic receptor response to acetylcholine; P08482; CHO-M1 cells, Fluo-4 calcium, ACh EC80 antagonist mode; stronger effect = lower value; B-score at 10 µM; 3.4% of 64,000 active; AID 628;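 active = calcium fluorescence response, raw or row-and-column corrected B-score, differing from the plate sample mean either way at a set confidence level, mostly lower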
Target sequence (P08482 whole entry, looked up): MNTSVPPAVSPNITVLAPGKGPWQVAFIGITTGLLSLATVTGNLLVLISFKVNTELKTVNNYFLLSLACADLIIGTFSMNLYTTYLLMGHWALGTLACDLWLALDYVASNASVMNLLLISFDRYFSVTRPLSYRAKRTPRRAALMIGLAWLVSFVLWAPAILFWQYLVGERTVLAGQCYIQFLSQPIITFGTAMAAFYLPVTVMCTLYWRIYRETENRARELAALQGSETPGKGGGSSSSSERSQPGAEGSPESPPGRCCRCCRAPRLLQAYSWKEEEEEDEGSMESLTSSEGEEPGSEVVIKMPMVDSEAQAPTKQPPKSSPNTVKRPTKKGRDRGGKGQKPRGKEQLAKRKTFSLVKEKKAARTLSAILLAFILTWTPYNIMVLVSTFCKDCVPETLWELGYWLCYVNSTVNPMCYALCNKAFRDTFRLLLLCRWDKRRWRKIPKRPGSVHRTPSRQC
A340 absorber: compound absorbs light at 340 nm | 65,000 tested, under 10 active | fold change at 10 µM | compound absorbance at 340 nm, fold over control;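 active = at 10 µM dose, initial 340 nm absorbance at least 2 fold that of control wells; inactive = change under 2 fold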;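 also: initial absorbance extrapolated from kinetic A340 decline of NADH oxidation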
Autofluor 339: intrinsic fluorescence of library compounds, ex339/em460 – biochemical, MLSMR library, data from DPM-DC assay, artefact control, profiling panel; compound autofluorescence, ex339/em460 nm, NADH buffer; stronger effect = higher value; 1 = no-compound wells, NADH background; fluorescence fold increase at 10 µM; 5.5% of 65,000 active;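 active = at 10 µM, mean starting fluorescence two-fold or more over control wells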;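 also: signal is the first read of a kinetic run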
NADH enzymes: inhibition of NAD/NADH coupling enzymes, library profiling; coupled PK/LDH NADH assays, four targets; IC50, µM (series often up to 10 µM); 0.02% of 65,000 active; AID 774;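 active = single-dose screening hits from any of four coupled enzyme assays that gave an IC50 when retested across doses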;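 also: the DPM-DC format reads NADH fluorescence rather than 340 nm absorbance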
mHtt clearance: mutant huntingtin protein clearance. 0.42% of 47,000 active. HeLa Exon1htt(103Q)mCFP, aggregate imaging; zero = plate's median compound well. inhibition, % at 1.5 µM;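 active = inhibition of aggregate fluorescence above about 70%, also judged a hit by eye on the cell image, limit read from the data, passing the limit was not always enough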;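 also: cells exposed to compound for three days before fixation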
Each line names hits and unclear results; the compound was inactive in the other large screens. Sampled rows, rich in hits. Any-hit rate of the full collection: about 9.3%.

OC(CNCC1CCCO1)Cn1c2ccc(Cl)cc2c2cc(Cl)ccc21 (configuration not stated)	none (no result: M1 agonist, M1 antag, A340 absorber, Autofluor 339, NADH enzymes)
COc1ccc2oc(C(=O)C3CC3)c(N)c2c1	Autofluor 339 2.1
COc1cc2c(cc1OC)-c1cc(OCc3cccnc3)nc(=O)n1CC2	Autofluor 339 2.9 (no result: mHtt clearance)
CCOC(=O)c1c(NC(C)=O)sc2c1CCCNC2=O	none (no result: mHtt clearance)
CCOC(=O)c1cnn(-c2ccccc2)c1-n1cccc1C(=O)C(=O)Nc1ccc(F)cc1	none (no result: M1 agonist, M1 antag, A340 absorber, Autofluor 339, NADH enzymes)
CCCc1cc(=O)oc2cc(C)cc(OCC(=O)O)c12	Autofluor 339 3.9
N#Cc1cc2c(nc1SCc1nc3ccccc3[nH]1)CCC2	Autofluor 339 2.1
Cc1sc(NC(=O)CSc2nnc(C)c(=O)[nH]2)c(C#N)c1C	none (no result: mHtt clearance)
CCOC(=O)c1ccccc1NCN1C(=O)CSC1=O	Autofluor 339 2.2 (no result: mHtt clearance)
CCOC(=O)c1ccc(Oc2nc(NC)nc(OC)n2)cc1	M1 antag 2.7 (no result: mHtt clearance)
COc1ccc2c(c1)c(=O)oc1cc(OCC(=O)N3CCCC(C)C3)ccc12 (configuration not stated)	Autofluor 339 3.9
Cn1c(C(=O)Nc2ccc3c(c2)OCO3)cc2c(=O)n(C)c3ccccc3c21	Autofluor 339 2.3 (no result: mHtt clearance)
COc1ccc(C(=O)Nc2nnc(-c3ccccc3)o2)cc1OC	none
Cc1cc(N2CCN(C(=O)OC(C)(C)C)CC2)n2ncnc2n1	none
CC(C)CNC(=O)c1ccc(COc2ccc(Cl)cc2Cl)o1	none (no result: M1 agonist, M1 antag, A340 absorber, Autofluor 339, NADH enzymes)
COc1ccc(-n2cnnc2SCc2csc(-c3ccccc3)n2)cc1	none (no result: mHtt clearance)
O=C(Nc1ccc(-c2nc3ccccc3o2)cc1)c1ccc2c(c1)OCO2	Autofluor 339 3.62 (no result: mHtt clearance)
O=S(=O)(c1cccc(-c2cn3cccnc3n2)c1)N1CCCCCC1	Autofluor 339 3.6
c1ccc2c(c1)NC1(CCCCC1)n1c-2nc2ccccc21	Autofluor 339 3.7 (no result: mHtt clearance)
O=S(=O)(NCC(c1cccnc1)N1CCN(c2ccccc2)CC1)c1cc(F)ccc1F (configuration not stated)	none (no result: mHtt clearance)
c1ccc(-c2oc3ncnc(NCCCN4CCOCC4)c3c2-c2ccccc2)cc1	Autofluor 339 3.8
CC(C)N(C(=O)Nc1ccc2nccnc2c1)C(C)C	Autofluor 339 2.2 (no result: mHtt clearance)
COc1ccccc1N1C(=O)c2cccc3c(C(=O)O)ccc(c23)C1=O	none (no result: M1 agonist, M1 antag, A340 absorber, Autofluor 339, NADH enzymes)
CCOc1cc(-c2cc(-c3ccc(C)o3)nc(N)c2C#N)ccc1O	none (no result: M1 agonist, M1 antag, A340 absorber, Autofluor 339, NADH enzymes)
CCC(C)C(NS(=O)(=O)c1ccc(C)cc1)C(=O)NCCN1CCOCC1 (configuration not stated)	none (no result: M1 agonist, M1 antag, mHtt clearance)
Cc1c(-c2ccc(F)cc2)nc(N)c(C#N)c1-c1ccco1	Autofluor 339 2.4
COc1c(S(=O)(=O)n2nc(C)cc2C)ccc(Cl)c1Cl	none (no result: mHtt clearance)
c1ccc(Cn2nnc3c(Nc4ccc5c(c4)OCO5)nc(C4CC4)nc32)cc1	Autofluor 339 3.7 (no result: mHtt clearance)
O=C(COc1ccc(Cl)cc1)Nc1ccc2oc(-c3ccncc3)nc2c1	Autofluor 339 4.8
O=C(NCc1cccs1)c1cnc2ccccn2c1=O	Autofluor 339 2.02 (no result: mHtt clearance)
Fc1cccc(-c2cc3nc4c(c(N5CCOCC5)n3n2)CCCC4)c1	none (no result: mHtt clearance)
O=C(COc1ncnc2scc(-c3ccc(Cl)cc3)c12)NCc1ccco1	none (no result: M1 agonist, M1 antag, A340 absorber, Autofluor 339, NADH enzymes)
CCCCC(=O)NC1(C(F)(F)F)C(=O)Nc2c1c(=O)n(C)c(=O)n2C (configuration not stated)	M1 antag 1.51
CCOC(=O)Nc1nnc(CCc2ccccc2)s1	Autofluor 339 2.64 (no result: mHtt clearance)
Cc1nn(-c2ccccc2)c2sc(C(=O)OCC(=O)N3CCCCC3)cc12	Autofluor 339 4 (no result: mHtt clearance)
c1cc(-c2nc3cc(Oc4ccc5oc(-c6ccncc6)nc5c4)ccc3o2)ccn1	Autofluor 339 2.6 (no result: mHtt clearance)
O=C(Cc1ccccc1)Nc1cccc(N2CCCC2)c1	none (no result: mHtt clearance)
Cc1cc(C)c(C)c(OCC(=O)N2CCCCCC2)c1	none (no result: M1 agonist, M1 antag, A340 absorber, Autofluor 339, NADH enzymes)
O=C(NCc1ccc2c(c1)OCO2)c1c[nH]c2ccc(S(=O)(=O)N3CCOCC3)cc2c1=O	Autofluor 339 2
Cn1cc(Br)c(C(=O)NC2CCCCC2)n1	none
CCOc1ccc(-c2nnc(-c3snc(-c4ccc(F)cc4)c3N=CN(C)C)o2)cc1	Autofluor 339 3.8 (no result: mHtt clearance)
CCOc1ccc2[nH]c(=O)c(CN(Cc3ccco3)Cc3nnnn3Cc3ccccc3)cc2c1	Autofluor 339 2
COc1cc2c(cc1OC)-c1cc(NC3CCCCCC3)nc(=O)n1CC2	Autofluor 339 3.3
Cc1cc(O)c2c(-c3ccccc3)cc(=O)oc2c1	none
COc1ccc(OC)c(N(CC(=O)Nc2ccc3c(c2)OCCO3)S(C)(=O)=O)c1	none (no result: mHtt clearance)
Cn1c(=O)c2cn(Cc3ccc(Cl)cc3)cc2n(C)c1=O	none
COC(=O)C1=CNC=C(C(=O)OC)C1c1ccccc1Cl	Autofluor 339 3.6
Cc1cc(C)nc(NCCCc2ccccc2)n1	none (no result: M1 agonist, M1 antag)
CS(=O)(=O)N(CC(=O)Nc1cccc(F)c1)Cc1ccccc1	none
O=C(Nc1ccon1)c1cnc2sccn2c1=O	Autofluor 339 3.2
CSCCC(NC(C)=O)C(=O)Oc1ccc2c3c(c(=O)oc2c1)CCCC3 (configuration not stated)	Autofluor 339 2.1 (no result: M1 agonist, M1 antag, mHtt clearance)
CCCCCCn1c(SCC(=O)c2c(N)n(C)c(=O)n(C)c2=O)nc2ccccc21	none (no result: M1 agonist, M1 antag, A340 absorber, Autofluor 339, NADH enzymes)
COC(=O)Cn1c2ccc(OC)cc2c2nc3ccccc3nc21	none
COc1ccc(-c2oc3ncnc(NCCCN4CCOCC4)c3c2-c2ccc(OC)cc2)cc1	Autofluor 339 3.8
CCOC(=O)CSc1nnc(CNC(=O)c2ccc(OC)cc2OC)n1-c1ccc(OC)cc1	none
COc1ccc(C(c2nnnn2Cc2cccs2)N2CCN(c3ccc(F)cc3)CC2)cc1OC (configuration not stated)	none
COC(=O)c1ccccc1NC1OC(=O)c2ccccc21 (configuration not stated)	Autofluor 339 3 (no result: mHtt clearance)
COc1ccc2[nH]c(=O)c(CN(C(=O)NC3CCCCC3)C3CCCC3)cc2c1	Autofluor 339 2.5 (no result: mHtt clearance)
O=C(Nc1ccc(-c2nc3ncccc3o2)cc1)c1ccco1	Autofluor 339 2.6
COc1ccc(-c2c3c(=O)n(C)c(=O)n(C)c3cn2-c2cc(OC)ccc2OC)cc1	Autofluor 339 3.7
CCOC(=O)c1sc(=NC(=O)c2ccc(S(=O)(=O)N3CC(C)OC(C)C3)cc2)n(C)c1C (configuration not stated)	Autofluor 339 3.89
CN(c1ccc(C(=O)Nc2ccccc2C(F)(F)F)cc1)S(C)(=O)=O	none
N#CC1=C(O)CCCn2c1nc1ccccc1c2=O	none (no result: mHtt clearance)
CCOC(=O)c1c(NC(=O)c2ccn(CC)n2)sc2c1CCCC2	Autofluor 339 2.67 (no result: mHtt clearance)
COc1ccccc1N1C(=O)c2ccccc2NC1C(OC)OC (configuration not stated)	none (no result: M1 agonist, M1 antag, A340 absorber, Autofluor 339, NADH enzymes)
CCNc1nnc(-c2ccccc2OC)s1	Autofluor 339 2.06
COc1ccc(OC)c(-c2cc(C(=O)Nc3cccc(Cl)c3)no2)c1	Autofluor 339 4.3 (no result: mHtt clearance)
CCOC(=O)Cc1csc(NC(=O)CSc2ncnc3c2cnn3-c2ccc(OC)cc2)n1	Autofluor 339 2.5
Cc1ccc(S(=O)(=O)NC(CC(C)C)C(=O)Oc2ccc3c4c(c(=O)oc3c2)CCC4)cc1 (configuration not stated)	none (no result: M1 agonist, M1 antag, A340 absorber, Autofluor 339, NADH enzymes)
Cc1ccc(-c2cc(-c3ccc4c(c3)OCO4)c(C#N)c(N)n2)o1	Autofluor 339 3.8
